Screening results (PubChem BioAssay)
Tb PYK inh: blocks Trypanosoma brucei pyruvate kinase; Q57TT1; TbPYK enzyme, Kinase-Glo Plus ATP luminescence, 45 min; Potency, µM (top dose mostly 76.8 µM), for the others: at the top dose activity, negative = inhibition, actives largely listed as inhibitors; actives 0.12% (n = 410,000); further: potency means the concentration at half of the fitted maximal effect; on the % scale 0 is the no-effect control and ±100 the full control effect; nearly all actives have a fitted effect of over 50% in size
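ADP (130 uM final) triggers the TbPYK reaction after compound addition; incubation is 45 min at room temperature. Kinase-Glo Plus is then added and luminescence imaged. Normalized data are fitted to concentration-effect curves.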
Cycloheximide cs: counter-screen hit for Shiga toxin inhibitors, cycloheximide; cell reporter, cycloheximide protein synthesis inhibition counterscreen; max response, %; actives 12% (n = 300,000); in the data active means max response mostly above about 13%, no sharp cut-off; inactive means mostly below about 14%; further: read at 38.3 µM for the half of the compounds with a filed dose; 0% is about no effect
Shiga inhibitor: blocks Shiga toxin action in Vero cells | Vero cells, Shiga toxin protein synthesis inhibition reporter | inhibition, % at 38.7 µM | actives 9.2% (n = 290,000) | AID 2315; in the data active means inhibition mostly above about 28%, no sharp cut-off; inactive means mostly below about 43%; further: 0% is about no effect
LmPK inh: LmPK (Leishmania mexicana) enzyme inhibition | AID 1721 | Q27686 | actives 0.37% (n = 290,000) | purified LmPK, Kinase-Glo ATP luminescence, 1 h | Potency, µM (doses to about 57.5 µM), for inactives: at the highest dose activity change, negative = inhibition, usual class: inhibitors; further: potency means the concentration at half of the fitted maximal effect; on the % scale 0 is the no-effect control and ±100 the full control effect
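Screened at intermediate enzyme activity to detect both inhibitors and activators: LmPK at 0.1 nM, with a 0.5 nM enzyme column as activation reference. PEP 0.5 mM, ADP 0.1 mM; ATP detected by luminescence after 1 h.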
FBPA Giardia inh: blocks Giardia fructose-bisphosphate aldolase activity; A8B2U2; purified Giardia FBPA; Potency, µM (titrated, usually from 59.6 µM), for inactives: at the highest dose activity, negative = inhibition, hits mostly inhibitors; actives 0.71% (n = 290,000); further: potency means the concentration at half of the fitted maximal effect; on the % scale 0 is the no-effect control and ±100 the full control effect; nearly all actives have a fitted effect of over 55% in size
Target sequence (A8B2U2 whole entry, looked up): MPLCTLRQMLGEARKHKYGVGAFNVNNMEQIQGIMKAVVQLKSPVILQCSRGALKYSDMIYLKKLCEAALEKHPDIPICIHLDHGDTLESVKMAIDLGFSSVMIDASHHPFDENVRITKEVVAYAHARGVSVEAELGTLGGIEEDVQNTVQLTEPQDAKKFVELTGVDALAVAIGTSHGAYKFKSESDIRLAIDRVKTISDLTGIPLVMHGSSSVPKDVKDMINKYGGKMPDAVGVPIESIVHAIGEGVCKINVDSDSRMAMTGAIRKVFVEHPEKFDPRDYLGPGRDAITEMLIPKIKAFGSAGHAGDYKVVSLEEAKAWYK
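40 nM FBPA preincubated 10 min at RT with compound (up to 57.5 uM final), then substrate plus GAPDH/TPI/NAD/arsenate coupling and diaphorase/resazurin added. Fluorescence read after 20 min at RT, 525/598 nm.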
RE007 growth inh: less growth of the S. pombe RE007 Vpr strain; Potency, µM (highest dose often 92.2 µM), for inactives: at the top dose activity change, negative = less growth, most hits filed as inhibitors; actives 0.21% (n = 360,000); S. pombe RE007 Vpr strain, BacTiter-Glo ATP luminescence, 24 h; active means well fitted falling curve with a large enough effect; inconclusive means small, poorly fitted or top-dose-only effect; inactive means no such curve, though single readings can be large or run the other way; further: potency means the concentration at half of the fitted maximal effect; on the % scale 0 is the no-effect control and ±100 the full control effect; nearly all actives have a fitted effect of over 50% in size
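Fission yeast strain RE007, carrying one chromosomally integrated HIV-1 vpr copy, was seeded at OD 0.01 in PMG+AL medium with 23 nL pinned compound. After 24 h at 30 °C and 99% humidity, viability was read by BacTiter-Glo luminescence.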
An asterisk follows results filed as active; ? = inconclusive; . = not tested or not shown; + = active, no number; [ ] = remark or other dose. The entries come from a sample that favours hits as a whole. Unless noted, the call rests on the fitted dose curve; in most records, active means well fitted curve in the direction sought with a large enough effect; inconclusive means small, poorly fitted or top-dose-only effect, or another doubt; inactive means no such curve, though single readings can be large; an effect the other way counts as inactive or inconclusive.

SMILES	Tb PYK inh	Cycloheximide cs	Shiga inhibitor	LmPK inh	FBPA Giardia inh	RE007 growth inh
CC(C)(C)NC(=O)N1CCC(C(=O)O)CC1	12%	.	.	.	.	.
Cc1ccsc1/C=N/NC(=O)c1cc(-c2ccncc2)nc2ccccc12	-5%	-1	-3	0%	-2%	2%
Clc1cccc(Cl)c1Cn1cnc(=NCc2ccco2)c2[nH]cnc21	1%	22*	38	2%	3%	8%
COc1ccc(-c2noc(CSc3nnc(-c4ccc(Cl)cc4)n3C)n2)cc1OC	-7%	.	.	.	.	.
COc1ccc(Br)cc1C1NC(c2ccc3c(c2)OCO3)=CC(c2cc(Cl)ccc2O)N1 (centres undefined)	.	45*	90*	.	.	.
CC1=C(C(=O)Nc2ccccc2)C(c2cccnc2)n2nc(SCc3ccccc3Cl)nc2N1 (centres undefined)	6%	.	.	.	.	.
O=C(/C=C/N1CCOCC1)c1ccc(-c2ccccc2)cc1	0%	42*	50	-1%	5%	-19%
COCCNc1c(-c2cc3ccc(C)c(C)c3[nH]c2=O)nc2ccccn12	-2%	42*	63*	5%	0%	-13%
Cc1ccc(NC(=O)c2ccc3nc[nH]c3c2)nc1	-1%	-5	-17	2%	.	2%
Cc1noc(C)c1COC(=O)c1ccc(S(=O)(=O)NCc2ccco2)cc1	-4%	16*	56	3%	6%	7%
CC1=NN(C(N)=S)C(=O)C1N=Nc1ccc(Br)cc1 (centres undefined)	-5%	39*	53	6%	?	-21%
COc1ccc(S(=O)(=O)NCCc2nnc3ccc(SCC(=O)Nc4ccc(C(F)(F)F)cc4)nn23)cc1	-5%	.	.	.	.	.
C[C@H](CO)N1C[C@H](C)[C@@H](CN(C)C(=O)NC2CCCCC2)Oc2ccc(NC(=O)Nc3ccccc3)cc2C1=O	0%	.	.	.	.	-14%
O=C(Nc1ccc2nc3n(c(=O)c2c1)CCCCC3)c1ccccc1[N+](=O)[O-]	-8%	16	16	-4%	.	-21%
CC1CCCCC1NC(=O)c1ccc(S(=O)(=O)NCc2ccco2)cc1 (centres undefined)	13%	40*	62*	3%	-5%	0%
CCN1C(=O)c2ccccc2Sc2ccc(NC(=O)Nc3cccc([N+](=O)[O-])c3C)cc21	2%	.	.	.	.	.
O=C(Oc1c(Cl)cc(Cl)c2ccccc12)N1CCCC1	4%	-3	-14	0%	1%	-8%
CCN(CC(=O)Nc1cccc(OC)c1)C(=O)c1ccc(C)s1	-24%	-2	-4	-1%	2%	-1%
CCOC(=O)c1cc2c(=O)n3ccccc3nc2n(CCCOC)c1=NC(=O)c1c(-c2ccccc2Cl)noc1C	2%	.	.	.	.	.
CC(=O)Nc1ccc2c(c1)Cc1cc(N3C(=O)C=CC3=O)ccc1-2	?	.	.	.	.	4.5µM*
COC(=O)c1cn(C(=O)c2cc(Cl)ccc2Cl)c2ccccc12	-1%	-2	.	2%	5%	1%
Nc1ccc(C#Cc2ccc3oc4ccccc4c(=O)c3c2)cc1	1%	.	.	.	.	7%
CCOC(=O)C1CCN(C(=O)c2cc3c(ccc4ccccc43)o2)CC1	-2%	59*	121*	0%	.	17%
COc1cc(/C=N/Nc2nc3ccccc3[nH]2)cc(OC)c1O	-21%	18*	73	-20%	-7%	1%
N/C(Cc1ccc([N+](=O)[O-])cc1)=N\OC(=O)COc1ccccc1Cl	-24%	2	14	0%	4%	6%
SMILES	Tb PYK inh	Cycloheximide cs	Shiga inhibitor	LmPK inh	FBPA Giardia inh	RE007 growth inh
O=C(CCc1nnc(C2CCCCC2)o1)N1CCN(c2ccccc2F)CC1	-11%	71*	89*	-8%	15%	12%
Cc1cccc(COc2ccc(/C=N/NC(=O)c3nnn(-c4nonc4N)c3CN3CCCCC3)cc2)c1	-1%	12	39	4%	?	13%
COc1ccc(NS(=O)(=O)NC(=O)c2c[nH]c3ccccc23)cc1	-1%	-1	3	-4%	.	0%
O=c1c(Cl)cc(Cl)nn1-c1ccccc1	3%	-2	-9	-3%	4%	?
CCCc1nc(SCC(=O)NCC2CCCO2)c2c(=O)n(C)c(=O)n(C)c2n1 (centres undefined)	5%	13	-6	-4%	.	6%
CN(C)S(=O)(=O)c1ccc(C(=O)N2CC(=O)Nc3ccc(Br)cc3C2c2ccc(F)cc2)cc1 (centres undefined)	1%	.	.	.	.	.
COc1ccc(-n2nc(C(=O)N3CCC(C)CC3)c3c4ccccc4n(C)c3c2=O)cc1Cl	2%	.	.	.	.	.
COc1ccc2c(CC(=O)N3CCc4ccccc43)coc2c1	-5%	42*	66*	?	-7%	-12%
CC(=O)c1ccc(NC(=O)c2cc3nc4c(c(C(F)(F)F)n3n2)CCCC4)cc1	.	38*	60*	0%	5%	.
O=C(Cc1ccccc1)N/N=C/c1cc(Br)cs1	-3%	14*	17	-7%	7%	3%
COc1ccccc1OCC(=O)NCCSCc1ccccc1Cl	-19%	13	-44	1%	4%	-11%
Cc1ccc(C)c(N2CCN(S(=O)(=O)c3ccc4oc(=O)c5ncn(C)c5c4c3)CC2)c1	-1%	.	.	.	.	.
CCc1ccc(NC(=O)[C@H](Cc2c[nH]c3ccccc23)NC(=O)[C@@H]2Cc3ccccc3CN2)cc1	1%	16	28*	-11%	?	-13%
COc1ccccc1N=Cc1nc(-c2ccccc2)oc1OC(C)=O	-2%	8	11	-13%	-19%	15%
O=C(COc1ccccc1)Nc1nc2cc3c(cc2s1)OCCO3	-4%	28*	19	-11%	-19%	-7%
CCOc1ccc(-n2ccnc2SCC(=O)Nc2ccc3c(c2)OCO3)cc1	6%	.	.	.	.	.
COc1ccc(-c2cn3c4c(sc3n2)CCCC4)cc1	.	36*	36	6%	?	4%[3.69 µM]
O=C(C1CCC1)N1CCN(c2ccc(Cl)cc2)CC1	-1%	12*	14	-7%	11%	-10%
COCCCNC(=O)CCCOc1ccccc1	-7%	31*	26	15%	2%	5%
CCc1ccc2oc(C(=O)NCc3ccncc3)c(C)c2c1	0%	22*	50*	-3%	7%	8%
O=C(Nc1nc(-c2ccc(Cl)cc2Cl)cs1)c1ccc(OCC2CCCO2)cc1 (centres undefined)	-1%	-3	-2	-1%	-10%	-2%
Cc1nc2ccccc2n1CCc1nc2c3ccccc3nc(SCc3ccccc3F)n2n1	3%	.	.	.	.	.
O=C(c1ccc(-c2ccccc2)cc1)c1ccccc1C(=O)N1CCOCC1	-4%	14	-16	4%	7%	8%
Cc1ccc(-n2nc3cc(C)c(NC(=S)NC(=O)/C=C/c4ccco4)cc3n2)cc1	-2%	70*	+	-1%	-3%	0%
O=C1NC(=Nc2ccccc2)c2c1cccc2[N+](=O)[O-]	4%	19*	21	3%	-27%	.
COc1ccc(Br)cc1CNC(=O)CN1C(=O)c2cccnc2Oc2ccc(C)cc21	-3%[15.4 µM]	.	.	.	.	.
Cc1ccc2oc(-c3ccc(NC(=O)c4ccncc4)cc3O)nc2c1	5%	29*	44*	7%	2%	20%
